{"source": "PubChem BioAssay AID720514", "about": "(Broad Institute, 2013)", "note": "About 300 (14%) of roughly 2,100 compounds were called active. Inconclusive results (about 2%) are left out. These entries were drawn from the full list. Results with a measured potency or affinity are listed apart. Unmarked numbers belong to inactive results.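 How the source made its calls: active means every replicate test run called active, with the signal falling and half-maximal concentration within twice the top valid dose; inconclusive means the replicate test runs disagree in their calls; inactive means every test run inactive, including effects in the opposite direction.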", "data": [{"assay": "inhibitors of PGC1a acetylation in cells, dose response, cell-based, cherry-picked samples (AID 720514);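 further: 0% = neutral control wells and -100% = positive control wells; actives lower the acetylation signal so they count as inhibitors of PGC1a acetylation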", "details": "U2OS PGC1a acetylation, AlphaLISA, overnight; series mostly up to 19.5 µM; activity change, negative = inhibition: at the top concentration", "values": [{"smiles": "COc1cccc(C(=O)/C=C/c2ccc(OCC#N)c(OC)c2)c1", "activity change, negative = inhibition": "44.8% [at 10 µM]"}, {"smiles": "COc1ccc(S(=O)(=O)N(C)CC(=O)Nc2cccc(C(C)=O)c2)cc1Cl", "activity change, negative = inhibition": "89.1%"}, {"smiles": "COc1ccc(S(=O)(=O)NNC(=O)c2csc(-n3nc(C)cc3C(F)(F)F)n2)cc1", "activity change, negative = inhibition": "46.5% [at 10 µM]"}, {"smiles": "COc1ccc(Nc2nnc(-c3ccc(C(=O)NCCO)cc3)c3ccccc23)cc1", "activity change, negative = inhibition": "89.6%"}, {"smiles": "Cn1ncc(Cl)c1C(=O)Nc1sc2c(c1C(N)=O)CCC2", "activity change, negative = inhibition": "44.2% [at 10 µM]"}, {"smiles": "N#Cc1cccc(C(c2nnnn2C2CCCC2)N2CCCCCC2)c1", "note": "(stereo unspecified)", "activity change, negative = inhibition": "81.4%"}, {"smiles": "Cc1c(C(=O)N2CCN(c3ccccn3)CC2)sc2ncnc(N3CCN(c4ccccc4)CC3)c12", "activity change, negative = inhibition": "34.3%"}, {"smiles": "COc1cc(NC(=O)c2cccs2)c(OC)cc1NC(=O)CCC(=O)Nc1ccc2ncccc2c1", "activity change, negative = inhibition": "202% [at 10 µM]"}, {"smiles": "Cc1ccc(CC(=O)N2CCN(c3ccc([N+](=O)[O-])cc3)CC2)cc1", "activity change, negative = inhibition": "228%"}, {"smiles": "O=C(Nc1ccc(F)cc1F)N1CCCN(c2ccc([N+](=O)[O-])cn2)CC1", "activity change, negative = inhibition": "107%"}, {"smiles": "CS(=O)(=O)N(CC(=O)N1CCN(c2ccccc2)CC1)c1cccc(Br)c1", "activity change, negative = inhibition": "51.7%"}, {"smiles": "O=C(COc1ccc(Cl)cc1)NCCCNC(=O)c1cccnc1", "activity change, negative = inhibition": "238% [at 10 µM]"}, {"smiles": "Cc1ccc(OCC(=O)NCCCNC(=O)c2cccnc2)cc1C", "activity change, negative = inhibition": "201% [at 10 µM]"}, {"smiles": "Cc1cc2oc(=O)cc(CN3CCC(C)CC3)c2cc1C", "activity change, negative = inhibition": "50.6%"}, {"smiles": "O=C(CN1CCC(n2nnc3ccccc32)CC1)NCc1cccs1", "activity change, negative = inhibition": "118%"}, {"smiles": "C=CCNC(=O)c1ccc(CN2CCC(Cc3ccccc3)CC2)cc1", "activity change, negative = inhibition": "29.6%"}, {"smiles": "Cc1cc(C(=O)NNS(=O)(=O)c2ccc(F)cc2)nn1C(C)(C)C", "activity change, negative = inhibition": "430% [at 10 µM]"}, {"smiles": "COc1cc(CN2[C@@H]3CNC[C@H]2C3c2ccc(-c3ccccc3)cc2)cc(OC)c1", "note": "(stereo partly specified)", "activity change, negative = inhibition": "44.3%"}, {"smiles": "CCOc1ccc(NC2c3ccccc3C(=O)N2Cc2ccc3c(c2)OCO3)cc1", "note": "(stereo unspecified)", "activity change, negative = inhibition": "38.7%"}, {"smiles": "COc1ccc(CCCNC(=O)C2(C)Cc3c(-c4ccc5c(c4)OCO5)ccnc3O2)cc1", "note": "(stereo unspecified)", "activity change, negative = inhibition": "25%"}, {"smiles": "O=C(c1ccccc1Nc1ccc(SC(F)F)cc1)N1CCCCCC1", "activity change, negative = inhibition": "61.7%"}, {"smiles": "Cc1cccc(Nc2nnc(-c3ccc(C(=O)N4C[C@H]5C[C@H](C4)c4cccc(=O)n4C5)cc3)c3ccccc23)c1", "activity change, negative = inhibition": "64.7%"}, {"smiles": "COC(=O)[C@H](Cc1ccccc1)N(C)S(=O)(=O)c1cccc(S(=O)(=O)N(C)[C@@H](Cc2ccccc2)C(=O)OC)c1", "activity change, negative = inhibition": "47.9%"}, {"smiles": "Cc1csc(NC(=O)NC2(C(F)(F)F)Oc3ccccc3O2)n1", "activity change, negative = inhibition": "85.6% [at 10 µM]"}, {"smiles": "O=C(Nc1cccc(C(F)(F)F)c1)c1sc(Cl)nc1C(F)(F)F", "activity change, negative = inhibition": "62.9%"}, {"smiles": "Cc1cccc(C)c1OC1(c2ccccc2)OC(=O)c2ccccc21", "note": "(stereo unspecified)", "activity change, negative = inhibition": "94.7%"}, {"smiles": "O=C(CCn1nnc2ccccc21)Nc1nnc(Cc2ccccc2)s1", "activity change, negative = inhibition": "87.3%"}, {"smiles": "O=S(=O)(NC12CC3CC(CC(C3)C1)C2)c1ccc(F)cc1", "activity change, negative = inhibition": "47.5%"}, {"smiles": "O=C(CSc1nnc(Cn2cnc3ccccc32)o1)c1ccccc1", "activity change, negative = inhibition": "172%"}, {"smiles": "CCOc1ccc(-c2nnn(CC#N)n2)cc1OC", "activity change, negative = inhibition": "186% [at 10 µM]"}, {"smiles": "Cc1cc(C)c2oc(C(=O)N(Cc3ccccc3)c3ccccn3)cc(=O)c2c1", "activity change, negative = inhibition": "44.6%"}, {"smiles": "Cc1ccc(NC(=O)CN(C)S(=O)(=O)c2cccs2)c(Br)c1", "activity change, negative = inhibition": "48.4%"}, {"smiles": "N#C/C(=C(/O)c1ccco1)c1nc2ccccc2[nH]1", "activity change, negative = inhibition": "286%"}, {"smiles": "COc1ccc(-c2c(-c3cc(OC)cc(OC)c3)n(C)c3ccc(-c4cnc(N)nc4)cc23)cc1", "activity change, negative = inhibition": "119%"}, {"smiles": "Cc1cc(S(=O)(=O)c2ccc([N+](=O)[O-])cn2)ccc1Br", "activity change, negative = inhibition": "105% [at 10 µM]"}, {"smiles": "O=C(NCCC1CCCCN1S(=O)(=O)c1cccs1)C(=O)Nc1ccc(F)cc1F", "note": "(stereo unspecified)", "activity change, negative = inhibition": "81.8%"}, {"smiles": "O=C(Cc1ccccn1)NCC[C@@H]1CC[C@H](NC(=O)Nc2ccc(C(F)(F)F)cc2)[C@H](CO)O1", "activity change, negative = inhibition": "-0.998%"}, {"smiles": "O=C(Cc1ccccn1)NCC[C@H]1CC[C@H](NC(=O)Nc2ccc(C(F)(F)F)cc2)[C@H](CO)O1", "activity change, negative = inhibition": "12.7% [at 21 µM]"}, {"smiles": "CCOC(=O)C(Cc1ccc(NC(=O)/C(=C\\c2ccccc2)NC(=O)c2ccccc2)cc1)N1C(=O)c2ccccc2C1=O", "note": "(stereo unspecified)", "activity change, negative = inhibition": "39.8%"}, {"smiles": "O=C(NCc1cccs1)C1Cc2c(-c3ccc(Cl)cc3)ccnc2O1", "note": "(stereo unspecified)", "activity change, negative = inhibition": "95.1%"}, {"smiles": "C[n+]1c2n(c3ccccc31)N=C(c1cc(C(C)(C)C)c(O)c(C(C)(C)C)c1)CS2", "activity change, negative = inhibition": "119%"}, {"smiles": "COc1ccc([N+](=O)[O-])cc1NCc1ccccc1", "activity change, negative = inhibition": "131% [at 10 µM]"}, {"smiles": "Cc1cc(C)c2c(-n3cccc3)c(C(=O)NNS(=O)(=O)c3ccc(F)cc3)sc2n1", "activity change, negative = inhibition": "109%"}, {"smiles": "CCOC(=O)C1=CC[C@@H](c2ccccc2)N(S(=O)(=O)c2ccc(C)cc2)[C@H]1c1ccc(CC)cc1", "activity change, negative = inhibition": "153% [at 10 µM]"}, {"smiles": "CCN(CC)c1ccc(NC(=O)c2cc(OC)cc(OC)c2)c(C)c1", "activity change, negative = inhibition": "58.6%"}, {"smiles": "CCOC(=O)c1ccc(NC(=O)N2CCc3ccccc3C2)cc1", "activity change, negative = inhibition": "223% [at 10 µM]"}, {"smiles": "CC1(Cc2ccc(Cl)cc2)C(=O)Nc2c(Cl)ccc(Cl)c21", "note": "(stereo unspecified)", "activity change, negative = inhibition": "87.1%"}, {"smiles": "Cc1ccc(OCC(=O)N2CC(C)OC(C)C2)c([N+](=O)[O-])n1", "note": "(stereo unspecified)", "activity change, negative = inhibition": "44.5% [at 10 µM]"}, {"smiles": "CCOC(=O)C(C)n1cnc2c(nnn2-c2ccc(C)cc2)c1=O", "note": "(stereo unspecified)", "activity change, negative = inhibition": "43%"}, {"smiles": "COc1ccc2nc3c(cc2c1)c(NC(=O)c1cccs1)nn3CC(C)C", "activity change, negative = inhibition": "83% [at 10 µM]"}, {"smiles": "O=C(NCc1ccccc1)C(c1ccccc1)N(C(=O)c1csnn1)c1ccc(F)cc1", "note": "(stereo unspecified)", "activity change, negative = inhibition": "84.8%"}, {"smiles": "O=C(Nc1ccc(Nc2ccncc2)cc1)c1ccc([N+](=O)[O-])cc1", "activity change, negative = inhibition": "65.5% [at 10 µM]"}, {"smiles": "CCC(=O)Nc1ccc2c(c1)OC[C@@H](C)N(C(=O)c1cnccn1)C[C@H](C)[C@H](OC)CN(C)C2=O", "activity change, negative = inhibition": "30.5%"}, {"smiles": "CO[C@@H]1CN(C)C(=O)c2cc(NC(=O)c3ccc(Oc4ccccc4)cc3)ccc2OC[C@@H](C)NC[C@@H]1C", "activity change, negative = inhibition": "62.6%"}, {"smiles": "CCC(=O)N1C[C@H](C)[C@@H](OC)CN(C)C(=O)c2ccc(NC(=O)Nc3ccccc3)cc2OC[C@@H]1C", "activity change, negative = inhibition": "29.8%"}, {"smiles": "CCOC(=O)C1(N(CC)CC)Sc2cc(C)ccc2NC1=O", "note": "(stereo unspecified)", "activity change, negative = inhibition": "115%"}, {"smiles": "CC(=O)Nc1sc2c(c1-c1nc3ccccc3s1)CN(C(C)C)CC2", "activity change, negative = inhibition": "174%"}, {"smiles": "C[C@@H]1CN([C@H](C)CO)C(=O)CCCn2nncc2CO[C@H]1CN(C)C(=O)C1CC1", "activity change, negative = inhibition": "49.1%"}, {"smiles": "O=C(Cc1ccccc1)Nc1ccc(NC(=O)c2ccco2)nc1", "activity change, negative = inhibition": "95.1% [at 10 µM]"}, {"smiles": "CC(=O)C1=CCC(c2cccc3ccccc23)N(S(=O)(=O)c2ccc(C)cc2)C1", "note": "(stereo unspecified)", "activity change, negative = inhibition": "37.8%"}, {"smiles": "CCOC(=O)N1CCN(C(=O)C(NS(=O)(=O)c2cccc3nsnc23)c2ccccc2)CC1", "note": "(stereo unspecified)", "activity change, negative = inhibition": "46%"}]}]}
